Test systems include SK-MEL-2 melanoma; EKVX NSCLC; SN12C renal; UO-31 renal; TK-10 renal; ACHN renal; CAKI-1 renal; CCRF-CEM leukemia; MOLT-4 leukemia; A498 renal.
Holding throughout (assay): NCI-60 one-dose screen, 48 h (100 = growth as untreated, 0 = no growth, -100 = all killed)
What all share (settings): 10 µM unless noted

The panel holds about 83,000 compounds, 20% with a hit somewhere; the sample as a whole holds those more often.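 Note: values are percent growth. 100 is the growth of untreated cells, values between 100 and 0 indicate rising inhibition; between -100 and 0 indicates cell death.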 Values without a mark were called inactive. The source made the active and inactive calls. How the source made its calls: active means growth percent below 10; inactive means the rest.

For `CCCCOC(=O)C1OC(Oc2ccc3c(C)cc(=O)oc3c2)[C@@H](OC(C)=O)C(OC(C)=O)C1OC(C)=O` (stereo not given in full), the growth in the test with SK-MEL-2 melanoma is 103%; in the test on EKVX NSCLC it was 89.5%; with SN12C renal it was 99.6%; with UO-31 renal, 87.1%; in the test on TK-10 renal, 99.2%; with ACHN renal, 101%. For the same molecule, the values for the growth in the test with CAKI-1 renal, with CCRF-CEM leukemia and with MOLT-4 leukemia were 94.1%, 94.1% and 107%, respectively.

As to `CCOC(=O)c1c(-c2cc(OC)c(OC)c(OC)c2)csc1N`, the growth with SK-MEL-2 melanoma was 101%; with EKVX NSCLC it was 110%; in the test with SN12C renal it was 105%; with UO-31 renal, 75.9%; with TK-10 renal, 93.3%; in the test with ACHN renal, 99.2%. For the same molecule, the growth was 68.1% with CAKI-1 renal, 101% with A498 renal, 83.7% with CCRF-CEM leukemia and 92.3% in the test with MOLT-4 leukemia.

Turning to `COC(=O)c1c2c(c(C)[n+]([O-])c1C)C(=O)C(NCc1ccc(O)cc1)=CC2=O`, the growth with SK-MEL-2 melanoma was -12.5% (active); in the test on EKVX NSCLC, -34.5% (active); in the test with SN12C renal, -89.9% (active); in the test with UO-31 renal, 6.95% (active); with TK-10 renal, 74.1%; in the test with ACHN renal, 8.06% (active). Moreover, the growth with CAKI-1 renal was 7.36% (active); with CCRF-CEM leukemia it was 6.08% (active); in the test on MOLT-4 leukemia it was -1.35% (active).

For `O=c1onc(-c2ccccc2)c2ccccc12`, the growth in the test with SK-MEL-2 melanoma is 118%; in the test on EKVX NSCLC it was 121%; in the test with SN12C renal, 101%; in the test on UO-31 renal, 97.8%; in the test with TK-10 renal, 114%; in the test on ACHN renal, 112%. Moreover, the growth is 98.5% with CAKI-1 renal, 83.1% in the test on A498 renal and 98.9% with MOLT-4 leukemia.

For the molecule `COc1ccc(OC)c(/C=C2\Oc3cc(O)ccc3C2=O)c1`, the growth with SK-MEL-2 melanoma is 98.6%; with EKVX NSCLC it was 91.4%; with SN12C renal, 85.8%; in the test with UO-31 renal, 60.3%; in the test on TK-10 renal, 103%; in the test with ACHN renal, 68.3%. Besides, the growth in the test with CAKI-1 renal was 93.7%; in the test with CCRF-CEM leukemia it was 96.1%; in the test with MOLT-4 leukemia, 100%.

In the case of `COc1cc2oc(-c3ccc(O)cc3)cc(=O)c2c(O)c1I`, the growth with SK-MEL-2 melanoma is 103%; in the test on EKVX NSCLC, 87.8%; with SN12C renal it was 100%; in the test on UO-31 renal, 93%; in the test with TK-10 renal it was 109%; with ACHN renal, 98.7%. Moreover, the growth with CAKI-1 renal is 96.6%; in the test on CCRF-CEM leukemia, 94.9%; with MOLT-4 leukemia, 111%.

As for `COc1ccc(C2SC(C)C(=O)N2CCc2cccs2)cc1OC` (stereo not given), the growth with SK-MEL-2 melanoma was 93%; with EKVX NSCLC, 66.4%; in the test with SN12C renal, 90.1%; with UO-31 renal, 79.2%; with TK-10 renal it was 113%; in the test on ACHN renal, 80.1%. In addition, the growth with CAKI-1 renal was 73.2%; in the test with A498 renal it was 81.9%; with CCRF-CEM leukemia, 75.9%; in the test with MOLT-4 leukemia, 64.7%.

As to `Cc1cc(=O)c2c(C)ccc(C)c2[nH]1`, the growth was 104% in the test on SK-MEL-2 melanoma; 102% with EKVX NSCLC; 101% in the test with SN12C renal; 86.8% in the test with UO-31 renal; 108% with TK-10 renal; 102% in the test on ACHN renal. The growth was 108% with CAKI-1 renal, 108% with A498 renal, 102% in the test on CCRF-CEM leukemia and 100% in the test on MOLT-4 leukemia.

For `COc1cc(OCc2cccc(-c3ccc(C(O)c4nccs4)cc3)c2C)cc(OC)c1C=O` (stereo not given), the growth in the test on SK-MEL-2 melanoma was 60.4%; in the test with EKVX NSCLC it was 43%; in the test on SN12C renal it was 61.8%; with UO-31 renal, 22.9%; with TK-10 renal it was 27.7%; in the test with ACHN renal it was 25.2%. Moreover, the growth with CAKI-1 renal was 2.55% (active); with CCRF-CEM leukemia, 37.2%; in the test on MOLT-4 leukemia, 21.2%.

For the molecule `CCCCCCCC/C=C\CCCCCCCCOc1cccc(CC(=O)NCC[N+]2(C)CCCCC2)c1`, the growth was 91.8% with SK-MEL-2 melanoma; 78.7% in the test with EKVX NSCLC; 47.8% in the test with SN12C renal; 86.8% in the test on UO-31 renal; 76.8% in the test on TK-10 renal; 94.7% in the test with ACHN renal. For the same molecule, the growth in the test with CAKI-1 renal is 70.3%; with CCRF-CEM leukemia it was 38.5%; with MOLT-4 leukemia it was 57%.

As to `COC(=O)c1c2c(c(C)[n+]([O-])c1C)C(=O)C=C(NCc1cccc(Cl)c1)C2=O`, the growth is -32.8% (active) in the test with SK-MEL-2 melanoma; -57.3% (active) in the test on EKVX NSCLC; -90.7% (active) with SN12C renal; -18.5% (active) with UO-31 renal; 14.5% in the test with TK-10 renal; -44.8% (active) in the test with ACHN renal. Also, the growth in the test with CAKI-1 renal is -14.3% (active); with CCRF-CEM leukemia, -11.2% (active); with MOLT-4 leukemia, -34.8% (active).

For `NS(=O)(=O)c1ccc(C(=O)N/N=C(\CS(=O)(=O)c2ccccc2)c2cc3cc(Br)ccc3o2)cc1`, the growth was 100% with SK-MEL-2 melanoma; 103% with EKVX NSCLC; 89% with SN12C renal; 101% in the test on UO-31 renal; 107% in the test on TK-10 renal; 99.3% in the test on ACHN renal. The growth in the test with CAKI-1 renal was 89.9%; in the test on CCRF-CEM leukemia it was 118%; in the test with MOLT-4 leukemia, 137%.

For the molecule `Clc1ccc(C2=Nc3cccc4cccc(c34)N2)cc1Cl`, the growth in the test with SK-MEL-2 melanoma is 96.2%; in the test on EKVX NSCLC, 91.1%; with SN12C renal it was 110%; in the test on UO-31 renal it was 72.3%; in the test with TK-10 renal, 97.9%; in the test on ACHN renal it was 94.7%. For the same molecule, in the test on CCRF-CEM leukemia, the growth is 67.4%.

Consider `O=C(N/N=C/c1ccc(OC(F)F)c(OC2CCCC2)c1)c1cnn2c1NC(c1ccccc1)C2` (stereo not given), for which the growth is 90.7% with SK-MEL-2 melanoma; 91.5% with EKVX NSCLC; 87.1% in the test on SN12C renal; 65.1% in the test with UO-31 renal; 91.9% with TK-10 renal; 82.3% with ACHN renal. Besides, the figures for the growth with CCRF-CEM leukemia and in the test with MOLT-4 leukemia were 78.7% and 54.7%, respectively.

`O=C(N/N=C(\CS(=O)(=O)c1ccccc1)c1cc2cc(Br)ccc2oc1=O)c1ccccc1`: the growth in the test on SK-MEL-2 melanoma is 105%; in the test with EKVX NSCLC, 94.2%; in the test with SN12C renal it was 96.1%; with UO-31 renal, 94.4%; in the test on TK-10 renal, 108%; in the test with ACHN renal, 103%. Also, the growth is 90.6% with CAKI-1 renal, 131% in the test on CCRF-CEM leukemia and 140% in the test with MOLT-4 leukemia.

The record behind these values is PubChem BioAssay (NCI).
